Bioassay records from PubChem.
The list is not random: actives were taken first. Their share in the collection is about 4%.
Rv3671c inh – Rv3671c (M. tuberculosis) protease inhibition; P9WHR9; inhibition, % at 5.96 µM; actives 0.048% (n = 320,000); in the data active = inhibition above about 38%;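 note: extracellular domain of Rv3671c used as enzyme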
GDH-TPI counter – inhibits GDH-TPI coupling enzymes, artifact for Mtb FBA screen | AID 588335 | GDH-TPI coupled enzyme counterscreen, NADH absorbance | actives 1.2% (n = 360,000) | inhibition, % at 4.8 µM; in the data active = inhibition above about 30%
Mtb betalactam – beta-lactam sensitization of Mtb H37Rv; AID 434955; actives 0.27% (n = 330,000); inhibition, % at 25 µM; M. tuberculosis H37Rv growth with meropenem, percent inhibition;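 note: growth measured after seven days incubation then overnight dye step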
Mtb UGM inh – Mtb UDP-galactopyranose mutase inhibition; P9WIQ1; purified UGM, fluorescence polarization probe displacement; inhibition, % at 10 µM; actives 0.06% (n = 320,000); in the data active = inhibition above about 10%, passing the limit was not always enough
Mtb FBA inh – inhibitors of M. tuberculosis fructose-bisphosphate aldolase. P9WQA3. purified M. tuberculosis FBA, fluorescence read-out. inhibition, % at 1 µM. actives 2.3% (n = 360,000); in the data active = inhibition above about 27%
RecA splice inh – Mtb RecA intein splicing inhibition. P9WHJ3. actives 0.75% (n = 290,000). inhibition, % (test concentration not listed). cell-free RecA intein splicing, fluorescence; in the data active = inhibition above about 30%
Target sequence (P9WHJ3 whole entry, looked up, canonical isoform): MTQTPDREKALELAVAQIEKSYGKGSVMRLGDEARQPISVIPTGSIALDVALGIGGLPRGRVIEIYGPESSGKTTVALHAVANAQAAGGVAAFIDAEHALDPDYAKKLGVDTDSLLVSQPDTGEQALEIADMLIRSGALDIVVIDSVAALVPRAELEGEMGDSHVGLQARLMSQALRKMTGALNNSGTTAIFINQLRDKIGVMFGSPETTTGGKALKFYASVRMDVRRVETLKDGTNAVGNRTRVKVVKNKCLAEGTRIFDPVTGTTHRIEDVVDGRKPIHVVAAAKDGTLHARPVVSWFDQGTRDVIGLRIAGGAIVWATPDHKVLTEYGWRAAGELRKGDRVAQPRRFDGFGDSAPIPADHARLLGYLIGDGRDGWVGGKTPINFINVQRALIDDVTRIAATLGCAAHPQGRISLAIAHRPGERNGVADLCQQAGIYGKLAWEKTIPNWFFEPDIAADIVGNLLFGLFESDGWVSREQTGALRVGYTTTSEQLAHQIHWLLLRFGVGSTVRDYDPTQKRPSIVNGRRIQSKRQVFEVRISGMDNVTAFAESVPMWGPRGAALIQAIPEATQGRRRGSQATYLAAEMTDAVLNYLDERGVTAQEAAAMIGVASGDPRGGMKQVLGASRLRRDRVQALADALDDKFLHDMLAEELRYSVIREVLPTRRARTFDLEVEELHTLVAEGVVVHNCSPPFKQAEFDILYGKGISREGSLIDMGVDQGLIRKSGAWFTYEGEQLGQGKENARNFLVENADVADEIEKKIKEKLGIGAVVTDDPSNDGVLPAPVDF
GFP chromophore – counter-screen GFP chromophore formation inhibition; shares compounds with RecA splice inh; cell-free GFP chromophore formation, fluorescence; EC50, µM; actives 83% (n = 2,100); AID 434968
A number is an active result; i = inactive; nt = no result shown. Unless noted, the rule behind the calls is not given here.

SMILES	Rv3671c inh	GDH-TPI counter	Mtb betalactam	Mtb UGM inh	Mtb FBA inh	RecA splice inh	GFP chromophore
C[C@@H](NC(=O)c1[nH]cnc1C(=O)Nc1ccccc1F)c1ccccc1	nt	i	nt	nt	i	nt	nt
O=C(c1ccco1)N1CCN(C2CN(Cc3cn(Cc4ccccc4C(F)(F)F)nn3)S(=O)(=O)C2)CC1 (stereo unspecified)	nt	nt	nt	nt	i	nt	nt
CCOc1ccc(-c2cc(C(=O)NCc3ccccc3)[nH]n2)c(C)c1	nt	i	nt	nt	i	nt	nt
CCc1ccc(N2C(=O)C(Cl)=C(N3CCOCC3)C2=O)cc1	i	i	i	i	i	78	5.3
COc1ccc2[nH]c(CN3CCC(CO)(CCOc4ccccc4)CC3)c(C)c2c1	i	i	i	i	i	40	i
CC1=NNC(=O)C1C(c1ccccc1)C1C(=O)NN=C1C (stereo unspecified)	i	nt	i	i	nt	98.3	0.406
Cc1[nH]c2ccc(F)cc2c1CCN(Cc1cccnc1)C(=S)Nc1ccc(F)cc1	i	i	i	i	i	40	i
Cc1ccc(S(=O)(=O)/N=C2/NC(=O)/C(=C/c3ccncc3)S2)cc1	i	nt	i	i	nt	i	nt
CCNC(=O)C1(C)CCCN1C(=O)c1cc(OC)c(OC)c(OC)c1 (stereo unspecified)	nt	i	nt	nt	i	nt	nt
C=CCn1c(O)c(N=NC(=S)Nc2ccc(OC)cc2)c2ccccc21	i	i	i	i	i	i	nt
COc1cc(/C=N/NC(=O)c2cc(-c3ccccc3)nc3ccccc23)cc(OC)c1O	i	i	i	i	i	i	nt
N#Cc1ccc(CN2CCN(c3ccc(S(=O)(=O)N4CCCC4)cn3)CC2)cc1	i	i	i	i	i	nt	nt
O=C1C2=C(c3ccccc31)[N+](=O)C1CCCCC1N2[O-] (stereo unspecified)	i	i	i	i	i	82	7.9
O=C(Cc1cc(=O)[nH][nH]1)N/N=C/c1c(Cl)cccc1Cl	i	i	i	i	i	70	12
COc1ccc(S(=O)(=O)N2CCCOC2CNC(=O)C(=O)NCc2ccccn2)cc1 (stereo unspecified)	i	i	i	i	i	i	nt
CC1=NN(c2ccccc2)C(=O)/C1=C/c1cn(C)c2ccccc12	i	i	i	i	i	36.9	i
N#CC1=C(N)Oc2n[nH]c(-c3cccs3)c2C1c1ccco1 (stereo unspecified)	i	i	i	i	i	83	18
O=S(=O)(CCSc1nc2ccccc2s1)c1nc2ccccc2s1	i	i	i	i	i	78	3.6
O=C(Cc1cccc(NC(=O)C2CCN(C(=O)C3CCCCC3)CC2)c1)Nc1cccc(C(=O)N2CCCCC2)c1	nt	i	nt	nt	i	nt	nt
O=C1/C(=C/c2cccc([N+](=O)[O-])c2)CCc2ccccc21	i	i	i	i	i	45.3	28.6
Cc1cc2c(cc1C)C(=O)C(Br)=C(N)C2=O	nt	i	nt	nt	i	nt	nt
O=C(NCCN1CCCC1)C1CCC(=O)N(CCCN2CCOCC2)C1 (stereo unspecified)	i	i	i	i	i	i	nt
CC(C)(C)OC(=O)NCCCC[C@@H](C(=O)NCCCCCCCCCCC(=O)N1CCN(C(=O)OC(C)(C)C)CC1)n1cc(CCO)nn1	i	i	i	i	i	i	nt
O=c1cc(-c2ccccc2)[nH][nH]1	i	i	i	i	i	97.4	2.25
Cc1nn(-c2ccccc2)c2c1C(c1ccncc1)C(C#N)=C(N)O2 (stereo unspecified)	i	i	i	i	i	37.6	17.2
CCNC(=O)C1CCCN(C(=O)c2ccccc2OC(F)(F)F)CC1 (stereo unspecified)	nt	i	nt	nt	i	nt	nt
CC(C)CCn1c(Sc2nc3ccccc3o2)nc2c1c(=O)[nH]c(=O)n2C	i	i	i	i	i	31.1	5.03
N#Cc1cc2c(nc1SCC(=O)O)CCCCC2	i	i	i	i	i	i	nt
Cc1[nH]c2ccccc2c1C(C#N)(C#N)C1C(=O)c2ccccc2C1=O	i	i	i	i	i	42.1	34.1
